Source: PubChem
tim10-1 inh = growth inhibitors of tim10-1 mutant yeast, primary screen, luminescence, uHTS; AID 463190, 2010; 2.2% of 330,000 active; S. cerevisiae tim10-1 ts strain growth, BacTiter-Glo, 24 h; inhibition, % at 20 µM;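 active means inhibition of at least 40%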;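 further: mutant grown at 25 °C; 0% = DMSO wells with yeast and 100% = wells holding no yeast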
PfHsp90 yeast 2 = growth inhibition of PfHsp90-expressing yeast, primary screen, antimalarial PfHsp90 inhibitor project, S. cerevisiae, BacTiter-Glo luminescence, single point, set 2. 0.32% of 310,000 active. inhibition, % at 9.4 µM. AID 504621, 2011. BacTiter-Glo ATP, 48 h; yeast lacking PDR1 and PDR3 efflux regulators;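 active means every replicate shows inhibition above about 80%, whatever the replicate mean, limit read from the data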;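 further: 0% = DMSO neutral controls and 100% = 20 µM radicicol positive controls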
SKKanGAS inh = S. pyogenes SKKanGAS growth inhibitors in kanamycin, primary screen, streptokinase expression inhibitor project, SKKanGAS strain, BacTiter-Glo luminescence; 6 h; inhibition, % at 7.5 µM; 1.3% of 300,000 active; AID 1662, 2009;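 active means mean replicate score, as percent of positive control median, at least 50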;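 further: strain carries kanamycin resistance gene driven by streptokinase promoter and grows in 40 µg/ml kanamycin; loss of luminescence reflects streptokinase promoter inhibition or plain growth inhibition; 0% = median of DMSO wells and 100% = positive control at its reference dose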
TIM10 inh = growth inhibitors of isogenic TIM10 control yeast, primary screen, counter-screen for tim10-1 yeast inhibitor project, luminescence, uHTS; S. cerevisiae TIM10 strain growth, BacTiter-Glo luminescence, 24 h; inhibition, % at 10 µM; 1.4% of 330,000 active;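 active means inhibition of 40% or more at the single tested concentration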;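 further: wild-type TIM10 isogenic control strain grown at permissive 25 °C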
tim23-1 inh = growth inhibitors of tim23-1 mutant yeast, primary screen, luminescence, uHTS. S. cerevisiae tim23-1 growth, BacTiter-Glo luminescence, 24 h. inhibition, % at 20 µM. 1.3% of 330,000 active;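 active means growth inhibition of the mutant yeast at or above 50%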;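 further: temperature-sensitive mutant grown at 25 °C; plate controls were DMSO-treated mutant yeast for no effect and medium wells lacking yeast for full effect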
tim23-1 confirm = tim23-1 mutant yeast growth inhibitors, confirmation, luminescence, single concentration; shares compounds with tim23-1 inh; S. cerevisiae tim23-1 growth, BacTiter-Glo luminescence, 24 h; inhibition, % at 20 µM; 83% of 4,400 active; AID 463218, 2010;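 active means inhibition above about 39% in either of two replicate wells at 20 µM, limit read from the data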;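 further: temperature-sensitive tim23-1 mutant grown at 25 °C; 0% = DMSO wells with yeast and 100% = medium wells without yeast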
Numbers without * were called inactive. Hits are enriched below; roughly 4.4% of the tested compounds scored in any of these assays.

For O=C(Nc1ccc2nn(-c3ccccc3)nc2c1)c1cccnc1 the results were tim10-1 inh -12.8, PfHsp90 yeast 2 16.7, TIM10 inh 7.7, tim23-1 inh 52.1* and tim23-1 confirm 37.2.
CCOC(=O)NNc1ccc2nonc2c1[N+](=O)[O-] was read as tim10-1 inh 19.9, PfHsp90 yeast 2 -4.7, SKKanGAS inh 11.2, TIM10 inh 31.3, tim23-1 inh 55.7* and tim23-1 confirm 69.2*.
`CCOc1cc(/C=C2\COc3ccccc3C2=O)ccc1OCC(=O)N(C)C` gave tim10-1 inh 29.6, PfHsp90 yeast 2 -86.6, SKKanGAS inh 4.1, TIM10 inh 33.8, tim23-1 inh 54.4* and tim23-1 confirm 52.9*.
Screening O=C(Nc1nc(-c2ccc(Cl)s2)cs1)c1ccco1 returned tim10-1 inh 20.8, PfHsp90 yeast 2 16.4, SKKanGAS inh 13.2, TIM10 inh 28.6, tim23-1 inh 62.2* and tim23-1 confirm 67.2*.
Screening COc1cc(C(=O)OCC(=O)NC2CCCC2)cc(OC)c1OC returned tim10-1 inh 4.0, PfHsp90 yeast 2 22.2, SKKanGAS inh 0.4, TIM10 inh -4.6 and tim23-1 inh -4.7.
CC(=O)Nc1ccc(NC(=O)CSc2ccc(-c3ccc(-n4ccnc4)cc3)nn2)cc1 was read as tim10-1 inh -18.6, SKKanGAS inh -2.0, TIM10 inh -40.7 and tim23-1 inh -23.9.
Screening Cc1ccc(S(=O)(=O)N2[C@@H](c3ccc(C(C)(C)C)cc3)C(C(=O)O)=CC[C@H]2c2cccc(Cl)c2)cc1 returned tim10-1 inh 19.0, PfHsp90 yeast 2 -6.5, TIM10 inh 20.2, tim23-1 inh 53.0* and tim23-1 confirm 44.4*.
O=C1[C@H](Oc2ccccc2)[C@@H](c2ccccc2)N1c1ccncc1 was read as tim10-1 inh 29.4, PfHsp90 yeast 2 7.9, TIM10 inh 18.5, tim23-1 inh 61.6* and tim23-1 confirm 31.9.
Screening O=C(CC12CC3CC(CC(C3)C1)C2)N/N=C/c1ccc([N+](=O)[O-])o1 returned tim10-1 inh 38.0, PfHsp90 yeast 2 -19.6, SKKanGAS inh -16.1, TIM10 inh 35.8, tim23-1 inh 57.4* and tim23-1 confirm 37.3.
For COc1cccc(C#Cc2c(C=O)n(C)c3ccccc23)c1 the results were tim10-1 inh 12.2, PfHsp90 yeast 2 10.0, TIM10 inh 24.7 and tim23-1 inh 41.5.
`CCc1cccc2c1NC(=O)C2(O)CC(=O)c1cccs1` (stereo unspecified) gave tim10-1 inh 3.4, PfHsp90 yeast 2 -17.2, SKKanGAS inh 0.8, TIM10 inh 0.8 and tim23-1 inh 3.6.
O=C(NNc1nc2ccccc2s1)Nc1ccc(F)cc1 was read as tim10-1 inh 27.7, PfHsp90 yeast 2 -71.8, SKKanGAS inh -5.6, TIM10 inh 10.3 and tim23-1 inh -0.2.
`O=c1c2ccccc2nc(-c2ccccc2)n1Cc1ccc(Cl)cc1` gave tim10-1 inh 32.3, SKKanGAS inh 24.0, TIM10 inh 24.8 and tim23-1 inh 33.2.
For Cc1ccc(C)c(OCCC(=O)OCC(=O)Nc2ccc(Cl)cn2)c1 the results were tim10-1 inh -28.0, SKKanGAS inh -5.1, TIM10 inh -6.0 and tim23-1 inh -6.1.
For CC(=O)NC1C(OCc2cccc(Br)c2)OC(COC(C)=O)C(OC(C)=O)C1OC(C)=O (stereo unspecified) the results were tim10-1 inh -6.5, PfHsp90 yeast 2 21.3, SKKanGAS inh -1.0, TIM10 inh 5.7, tim23-1 inh 93.4* and tim23-1 confirm 12.6.
For O=C(NCCC1=CCCCC1)c1ccc(-n2cncn2)c([N+](=O)[O-])c1 the results were tim10-1 inh 10.8, PfHsp90 yeast 2 11.4, SKKanGAS inh -8.6, TIM10 inh 3.8 and tim23-1 inh 6.1.
Screening CCCOc1ccc(/C=C2/C(=O)ON=C2C)cc1OCC returned tim10-1 inh 4.8, PfHsp90 yeast 2 3.1, SKKanGAS inh 0.2, TIM10 inh 2.3 and tim23-1 inh 35.7.
Cc1ccn2cc(-c3ccc(NC(=O)c4ccco4)cc3)nc2c1 was read as tim10-1 inh -37.5, PfHsp90 yeast 2 16.0, SKKanGAS inh -5.9, TIM10 inh 31.6, tim23-1 inh 56.0* and tim23-1 confirm 47.5*.
`CCOC(=O)c1ccc(Nc2nc(C(=O)OCC)nc3ccccc23)cc1` gave tim10-1 inh 20.5, PfHsp90 yeast 2 -6.6, SKKanGAS inh 21.2, TIM10 inh 11.1 and tim23-1 inh 11.1.
Cc1ccc(S(=O)(=O)CCC(=O)OCc2cc(=O)oc3cc(C)ccc23)cc1 was read as tim10-1 inh -0.8, TIM10 inh 4.9 and tim23-1 inh 11.8.
`COCCCN(C(=S)Nc1cc(Cl)cc(Cl)c1)C(C)c1ccncc1` (stereo unspecified) gave tim10-1 inh 17.2, PfHsp90 yeast 2 3.1, SKKanGAS inh -2.4, TIM10 inh 23.1, tim23-1 inh 50.3* and tim23-1 confirm 46.6*.
For CCCCN1CC[C@@H]2C=CC[C@H](C(=O)OC)[C@@H]2C1=O the results were tim10-1 inh -1.6, PfHsp90 yeast 2 -9.1, TIM10 inh 5.7 and tim23-1 inh 27.5.
For Cc1ccc(S(=O)(=O)N(C)C[C@@H]2Oc3ccc(NC(=O)CCC(F)(F)F)cc3CC(=O)N([C@@H](C)CO)C[C@@H]2C)cc1 the results were tim10-1 inh -6.3, PfHsp90 yeast 2 -12.4, TIM10 inh -2.8 and tim23-1 inh 5.1.
`O=C(NC1CCCN(c2ccc(C(F)(F)F)cn2)C1)c1ccncc1` (stereo unspecified) gave tim10-1 inh 33.3, PfHsp90 yeast 2 -3.7, SKKanGAS inh 1.7, TIM10 inh -37.6 and tim23-1 inh -125.5.
For O=C(N/N=C/c1coc2ccc(Cl)cc2c1=O)c1cc(O)cc(O)c1 the results were tim10-1 inh 16.0, PfHsp90 yeast 2 9.2, SKKanGAS inh 5.7, TIM10 inh 7.5, tim23-1 inh 71.6* and tim23-1 confirm 70.2*.
For O=C(O)c1cc([N+](=O)[O-])cc2c1C=Cc1ccccc1O2 the results were tim10-1 inh 9.1, PfHsp90 yeast 2 -2.3, SKKanGAS inh 3.2, TIM10 inh 0.5 and tim23-1 inh 16.3.
COCCCN(C(=S)Nc1cc(Cl)cc(Cl)c1)C(C)c1ccccn1 (stereo unspecified) was read as tim10-1 inh 26.9, PfHsp90 yeast 2 1.9, SKKanGAS inh 17.7, TIM10 inh 24.6, tim23-1 inh 62.7* and tim23-1 confirm 52.7*.
For CC(C)(C)OC(=O)N/N=C/c1cccn1-c1ccc([N+](=O)[O-])cc1 the results were tim10-1 inh 19.3, PfHsp90 yeast 2 11.8, SKKanGAS inh -1.7, TIM10 inh 17.4 and tim23-1 inh 24.2.
O=c1c2cc(Br)ccc2nc(-c2ccccc2)n1O was read as tim10-1 inh 22.9, PfHsp90 yeast 2 14.2, SKKanGAS inh 33.2, TIM10 inh 10.1, tim23-1 inh 60.3* and tim23-1 confirm 50.4*.
Screening Cc1ccc(Nc2nc3ccccc3s2)c(C)c1 returned tim10-1 inh 38.3, PfHsp90 yeast 2 -15.1, SKKanGAS inh 6.0, TIM10 inh 37.1, tim23-1 inh 58.4* and tim23-1 confirm 45.8*.
